According to PubChem BioAssay AID1159580 (chemical genetic matrix, 2015):
The campaign covered roughly 5,500 compounds. About 2,000 (36%) were called active. About 18% were inconclusive and are not listed. Rule as the data show it: active = normalized growth mostly below about 0.91 (no sharp cut-off); inconclusive = no clear call, values can overlap the other calls; inactive = mostly above about 0.92. The list shows a part of the results.

Test: chemical genetic growth profiling, strain panel (AID 1159580);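 also: tested at 20 µM; growth read once vehicle control cultures reached saturation at 30 °C; 1 = growth at the plate median or of vehicle wells; lower values mean less growth of the strain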
Settings: growth OD

Measured: normalized growth

CC(=O)c1cc(CC=C(C)C)c(O)c(CC=C(C)C)c1
active: S. cerevisiae deletion strains, locus YKR001C, strain vps1, stronger effect = lower value 0.898 | S. cerevisiae deletion strains, locus YLR418C, strain cdc73, stronger effect = lower value 0.758 | S. cerevisiae deletion strains, locus YOR184W, strain ser1, stronger effect = lower value 0.838
inactive: S. cerevisiae deletion strains, locus YJL187C, strain SWE1 (second series), stronger effect = lower value 0.961 | S. cerevisiae deletion strains, locus YJL187C, strain SWE1, stronger effect = lower value 1.01 | S. cerevisiae deletion strains, locus YJR043C, strain POL32, stronger effect = lower value 0.998 | S. cerevisiae deletion strains, locus YKL009W, strain mrt4, stronger effect = lower value 0.947 | S. cerevisiae deletion strains, locus YKL068W, stronger effect = lower value 0.969 | S. cerevisiae deletion strains, locus YKL085W, strain MDH1 (second series), stronger effect = lower value 0.967 | S. cerevisiae deletion strains, locus YKL085W, strain MDH1, stronger effect = lower value 0.967 | S. cerevisiae deletion strains, locus YKL160W, strain elf1, stronger effect = lower value 1 | S. cerevisiae deletion strains, locus YKR026C, strain gcn3, stronger effect = lower value 1.01 | S. cerevisiae deletion strains, locus YKR091W, strain srl3, stronger effect = lower value 1.01 | S. cerevisiae deletion strains, locus YLL001W, strain dnm1, stronger effect = lower value 1 | S. cerevisiae deletion strains, locus YLL026W, stronger effect = lower value 1.01 | S. cerevisiae deletion strains, locus YLL041C, strain sdh2, stronger effect = lower value 1.01 | S. cerevisiae deletion strains, locus YLR027C, strain aat2, stronger effect = lower value 1.01 | S. cerevisiae deletion strains, locus YLR039C, strain RIC1, stronger effect = lower value 0.697 | S. cerevisiae deletion strains, locus YLR058C, strain SHM2, stronger effect = lower value 0.982 | S. cerevisiae deletion strains, locus YLR102C, strain apc9, stronger effect = lower value 0.964 | S. cerevisiae deletion strains, locus YLR221C, strain rsa3, stronger effect = lower value 1 | S. cerevisiae deletion strains, locus YLR258W, strain gsy2, stronger effect = lower value 1.01 | S. cerevisiae deletion strains, locus YLR262C, strain YPT6 (second series), stronger effect = lower value 0.949 | S. cerevisiae deletion strains, locus YLR262C, strain YPT6, stronger effect = lower value 0.747 | S. cerevisiae deletion strains, locus YLR268W, strain sec22, stronger effect = lower value 0.924 | S. cerevisiae deletion strains, locus YLR320W, strain mms22, stronger effect = lower value 1.01 | S. cerevisiae deletion strains, locus YLR330W, strain CHS5, stronger effect = lower value 0.923 | S. cerevisiae deletion strains, locus YLR342W, strain FKS1 (second series), stronger effect = lower value 1.03 | S. cerevisiae deletion strains, locus YLR342W, strain FKS1, stronger effect = lower value 1.02 | S. cerevisiae deletion strains, locus YLR357W, strain rsc2, stronger effect = lower value 1.04 | S. cerevisiae deletion strains, locus YLR370C, strain arc18, stronger effect = lower value 1 | S. cerevisiae deletion strains, locus YLR371W, strain rom2, stronger effect = lower value 0.968 | S. cerevisiae deletion strains, locus YLR384C, strain iki3, stronger effect = lower value 1.01 | S. cerevisiae deletion strains, locus YML016C, strain PPZ1, stronger effect = lower value 0.992 | S. cerevisiae deletion strains, locus YML032C, strain rad52, stronger effect = lower value 0.988 | S. cerevisiae deletion strains, locus YML120C, strain ndi1, stronger effect = lower value 0.997 | S. cerevisiae deletion strains, locus YML124C, strain tub3, stronger effect = lower value 0.965 | S. cerevisiae deletion strains, locus YMR058W, strain fet3, stronger effect = lower value 1.01 | S. cerevisiae deletion strains, locus YMR078C, strain ctf18, stronger effect = lower value 0.962 | S. cerevisiae deletion strains, locus YMR125W, strain sto1, stronger effect = lower value 1.02 | S. cerevisiae deletion strains, locus YMR129W, stronger effect = lower value 1.01 | S. cerevisiae deletion strains, locus YMR205C, strain PFK2, stronger effect = lower value 1.01 | S. cerevisiae deletion strains, locus YMR223W, strain ubp8, stronger effect = lower value 0.951 | S. cerevisiae deletion strains, locus YMR231W, strain pep5, stronger effect = lower value 1.01 | S. cerevisiae deletion strains, locus YMR307W, strain GAS1, stronger effect = lower value 0.833 | S. cerevisiae deletion strains, locus YNL067W, strain RPL9B, stronger effect = lower value 0.925 | S. cerevisiae deletion strains, locus YNL071W, strain lat1, stronger effect = lower value 1.01 | S. cerevisiae deletion strains, locus YNL128W, strain TEP1, stronger effect = lower value 0.917 | S. cerevisiae deletion strains, locus YNL153C, strain GIM3, stronger effect = lower value 0.985 | S. cerevisiae deletion strains, locus YNL209W, strain ssb2, stronger effect = lower value 1.01 | S. cerevisiae deletion strains, locus YNL233W, strain BNI4, stronger effect = lower value 0.953 | S. cerevisiae deletion strains, locus YNL248C, strain rpa49, stronger effect = lower value 1.01 | S. cerevisiae deletion strains, locus YNL250W, strain rad50, stronger effect = lower value 0.979 | S. cerevisiae deletion strains, locus YNL271C, strain bni1, stronger effect = lower value 0.962 | S. cerevisiae deletion strains, locus YNL298W, strain CLA4, stronger effect = lower value 0.979 | S. cerevisiae deletion strains, locus YNL307C, strain MCK1, stronger effect = lower value 0.955 | S. cerevisiae deletion strains, locus YNL322C, strain KRE1 (second series), stronger effect = lower value 1.01 | S. cerevisiae deletion strains, locus YNR049C, strain mso1, stronger effect = lower value 1.01 | S. cerevisiae deletion strains, locus YNR052C, strain pop2, stronger effect = lower value 0.989 | S. cerevisiae deletion strains, locus YOL006C, strain TOP1, stronger effect = lower value 0.75 | S. cerevisiae deletion strains, locus YOL012C, strain htz1 0.849 | S. cerevisiae deletion strains, locus YOL147C, strain pex11, stronger effect = lower value 0.981 | S. cerevisiae deletion strains, locus YOR001W, strain rrp6, stronger effect = lower value 1.02 | S. cerevisiae deletion strains, locus YOR061W, strain CKA2, stronger effect = lower value 0.978 | S. cerevisiae deletion strains, locus YOR069W, strain VPS5, stronger effect = lower value 0.986 | S. cerevisiae deletion strains, locus YOR070C, strain gyp1, stronger effect = lower value 1.02 | S. cerevisiae deletion strains, locus YOR080W, strain dia2, stronger effect = lower value 1.02 | S. cerevisiae deletion strains, locus YOR083W, strain WHI5, stronger effect = lower value 1 | S. cerevisiae deletion strains, locus YOR106W, strain vam3, stronger effect = lower value 0.995 | S. cerevisiae deletion strains, locus YOR136W, strain idh2, stronger effect = lower value 0.973 | S. cerevisiae deletion strains, locus YOR144C, strain elg1, stronger effect = lower value 0.981 | S. cerevisiae deletion strains, locus YOR265W, strain rbl2, stronger effect = lower value 1.02 | S. cerevisiae deletion strains, locus YOR270C, strain vph1, stronger effect = lower value 0.949 | S. cerevisiae deletion strains, locus YOR290C, strain snf2, stronger effect = lower value 1.02 | S. cerevisiae deletion strains, locus YOR316C, strain cot1, stronger effect = lower value 0.979 | S. cerevisiae deletion strains, locus YPL051W, strain arl3, stronger effect = lower value 1.01 | S. cerevisiae deletion strains, locus YPL078C, strain atp4, stronger effect = lower value 1.01 | S. cerevisiae deletion strains, locus YPL106C, strain sse1, stronger effect = lower value 1.06 | S. cerevisiae deletion strains, locus YPL240C, strain hsp82, stronger effect = lower value 1.02 | S. cerevisiae deletion strains, locus YPL241C, strain CIN2, stronger effect = lower value 0.974 | S. cerevisiae deletion strains, locus YPR119W, strain clb2, stronger effect = lower value 0.987 | S. cerevisiae deletion strains, locus YPR141C, strain kar3, stronger effect = lower value 0.97 | S. cerevisiae deletion strains, locus YPR163C, strain tif3, stronger effect = lower value 0.952 | S. cerevisiae deletion strains, locus YPR167C, strain met16, stronger effect = lower value 0.974 | S. cerevisiae deletion strains, strain wtn01, stronger effect = lower value 0.908 | S. cerevisiae strains, strain wild type, stronger effect = lower value 0.957
